The list is not random: actives were taken first. Their share in the collection is about 2.8%.
HepG2 tox-1 – qHTS for Inhibitors of TGF-b: Cytotox Counterscreen; HepG2 CAGA-GFP viability, ATP luminescence, 18 h; Potency, µM (top dose mostly 46.1 µM), inactives show at the highest dose activity change, negative = cytotoxicity, usual class: cytotoxic; hit rate 0.76% among 410,000; also: potency is read from the fitted curve at half-maximal effect
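HepG2 CAGA-GFP cells (1000/well, DMEM with 1% FBS) received compound, then TGF-beta at 500 pg/mL final, and were incubated 18 hours at 37 degrees C. Viability was read by CellTiter-Glo luminescence. Media-only wells were set as complete cell-killing and DMSO as no toxicity.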
S2 tox – Viability Counterscreen for Primary qHTS for Inhibitors of ATXN expression; hit rate 0.49% among 400,000; S2 cells (HEK-293 line with an ATXN2-luciferase reporter) viability, CellTiter-Fluor protease fluorescence, 24 h; Potency, µM (series often up to 56.7 µM), most hits filed as cytotoxic; also: potency is read from the fitted curve at half-maximal effect; nearly all actives have a fitted effect of over 40% in size
CtBP-E1A inh – qHTS Assay for Inhibitors of the CtBP/E1A Interaction. AlphaScreen GST-E1A/His-CtBP binding, 1536-well; stronger effect = lower value. activity change, % (concentration not given with the values). hit rate 0.49% among 340,000. CtBP / adenovirus E1A interaction (AlphaScreen); in the data active = activity change below about -65%; inconclusive = mostly about -30% to -63%; also: % is scaled to controls: 0 for no effect and ±100 for the full control effect
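GST-E1A and His-tagged CtBP (125 nM each as 5X stock) were preincubated with pin-transferred compound for 2 h at 37 °C in the dark, then glutathione donor and nickel acceptor beads were added for 1 h before AlphaScreen reading.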
TGFb inhibitor – qHTS for Inhibitors of TGF-b. HepG2 CAGA-GFP TGF-b/SMAD3 reporter, GFP fluorescence, 18 h; TGF-beta stimulated, 500 pg/mL final. Potency, µM (doses to about 46.1 µM), without a hit: at the top dose activity, negative = inhibition, hits mostly inhibitors. hit rate 1.2% among 410,000. AID 588855, 2011; also: potency is read from the fitted curve at half-maximal effect; % is scaled to controls: 0 for no effect and ±100 for the full control effect; nearly all actives have a fitted effect of over 65% in size
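GFP signal (ex488/em500-530) from TGF-beta-stimulated HEPG2 CAGA-GFP cells, 500 pg/mL final, 18 h at 37 degrees C in DMEM plus 1% FBS, normalized to unstimulated and DMSO-stimulated controls.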
ATXN2 expr inh – Primary qHTS for Inhibitors of ATXN expression; HEK-293 ATXN2-luciferase reporter, luminescence, 24 h; Potency, µM (titrated, usually from 57 µM), for inactives: at the top dose activity change, negative = inhibition, usual class: inhibitors; hit rate 0.72% among 360,000; also: potency is read from the fitted curve at half-maximal effect; % is scaled to controls: 0 for no effect and ±100 for the full control effect; nearly all actives have a fitted effect of over 55% in size
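qHTS (up to 57 uM final) was run with 24 h compound exposure of reporter cells at 37 °C. Each well was multiplexed: SteadyGlo luminescence measured ATXN2-luciferase expression after a fluorogenic Gly-Phe-AFC viability readout (25 uM final).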
Six1-Eya2 blk – qHTS Assay for Inhibitors of the Six1/Eya2 Interaction; Homeobox protein SIX1 (Homo sapiens) + Protein phosphatase EYA2 (Homo sapiens), …; AlphaScreen GST-Six1/His-Eya2 binding, biochemical; stronger effect = lower value; activity change, % (concentration not given with the values); hit rate 0.56% among 360,000; AID 651725, 2012; in the data active = activity change below about -65%; inconclusive = mostly about -30% to -63%; also: % is scaled to controls: 0 for no effect and ±100 for the full control effect
Target sequence (O00167 whole entry, looked up): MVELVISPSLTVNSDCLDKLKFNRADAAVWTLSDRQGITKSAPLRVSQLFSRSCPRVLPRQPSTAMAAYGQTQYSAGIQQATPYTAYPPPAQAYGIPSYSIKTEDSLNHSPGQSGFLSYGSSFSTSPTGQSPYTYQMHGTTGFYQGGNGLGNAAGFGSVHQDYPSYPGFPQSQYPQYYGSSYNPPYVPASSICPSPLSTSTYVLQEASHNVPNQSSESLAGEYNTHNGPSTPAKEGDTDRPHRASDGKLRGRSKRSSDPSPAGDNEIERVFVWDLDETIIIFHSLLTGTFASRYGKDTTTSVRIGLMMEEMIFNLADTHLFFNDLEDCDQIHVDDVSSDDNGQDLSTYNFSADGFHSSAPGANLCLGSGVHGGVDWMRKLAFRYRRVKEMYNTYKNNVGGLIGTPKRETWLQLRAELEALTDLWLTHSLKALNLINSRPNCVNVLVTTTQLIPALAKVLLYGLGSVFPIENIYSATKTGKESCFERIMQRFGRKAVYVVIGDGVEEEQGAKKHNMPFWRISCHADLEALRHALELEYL
Target sequence (Q15475 whole entry, looked up): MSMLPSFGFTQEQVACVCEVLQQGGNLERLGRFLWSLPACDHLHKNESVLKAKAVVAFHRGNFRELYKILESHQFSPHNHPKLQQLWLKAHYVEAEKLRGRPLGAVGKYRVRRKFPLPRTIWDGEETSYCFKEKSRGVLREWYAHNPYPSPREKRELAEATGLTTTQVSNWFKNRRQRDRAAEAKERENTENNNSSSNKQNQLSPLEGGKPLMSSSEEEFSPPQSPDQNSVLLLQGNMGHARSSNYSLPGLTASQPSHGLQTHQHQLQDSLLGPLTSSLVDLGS
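GST-Six1 + His-Eya2 (5X stock: 250/500 nM); Tris pH 8.0, 300 mM NaCl, 0.05% BSA, 0.02% Tween 20; GSH donor/Ni acceptor beads; 1 h 37 °C dark; AlphaScreen readout.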
TGFb confirm – qHTS for Inhibitors of TGF-b: Confirmation of Cherry Picks; AID 720534, 2013; HepG2 CAGA-GFP TGF-b reporter, GFP fluorescence, 18 h; cells stimulated with TGF-beta, 500 pg/mL; Potency, µM (highest dose often 46.1 µM), for inactives: top-dose activity, negative = inhibition, most hits filed as inhibitors; shares compounds with TGFb inhibitor; hit rate 63% among 1,600; also: potency is read from the fitted curve at half-maximal effect; % is scaled to controls: 0 for no effect and ±100 for the full control effect; nearly all actives have a fitted effect of over 65% in size
HepG2 tox-2 – qHTS for Inhibitors of TGF-b: Cytotox Counterscreen for Cherry Picks. Potency, µM (series often up to 46.1 µM), for the others: top-dose activity, negative = cytotoxicity, usual class: inhibitors. HepG2 CAGA-GFP viability, ATP luminescence, 18 h; cells stimulated with TGF-beta, 500 pg/mL. AID 720535, 2013. shares compounds with TGFb inhibitor. hit rate 27% among 1,600; also: potency is read from the fitted curve at half-maximal effect; % is scaled to controls: 0 for no effect and ±100 for the full control effect; nearly all actives have a fitted effect of over 70% in size
TGFb CCL64 inh – qHTS for Inhibitors of TGF-b: CCL64 Cells Orthogonal Assay for Cherry Picks; shares compounds with TGFb inhibitor; CCL64 CAGA-GFP reporter, TGF-b stimulated, GFP fluorescence, 18 h; Potency, µM (titrated, usually from 46.1 µM), without a hit: top-dose activity, negative = inhibition, hits mostly inhibitors; hit rate 41% among 1,600; also: potency is read from the fitted curve at half-maximal effect; nearly all actives have a fitted effect of over 65% in size
COP TGFb inh – qHTS for Inhibitors of TGF-b: Hit Validation in HepG2 Cells using COP promoter; shares compounds with TGFb inhibitor; HepG2 COP-GFP TGF-b reporter, GFP fluorescence, 18 h; cells stimulated by added recombinant TGF-beta; Potency, µM (doses to about 46.1 µM), without a hit: at the top dose activity, negative = inhibition, actives largely listed as inhibitors; hit rate 3% among 1,600; AID 720537, 2013; also: potency is read from the fitted curve at half-maximal effect; nearly all actives have a fitted effect of over 70% in size
* hit, by the source's call. Unless noted, calls follow the shape of the dose curve; as a rule, active = well fitted curve in the direction sought with a large enough effect; inconclusive = small, poorly fitted or top-dose-only effect, or another doubt; inactive = no such curve, though single readings can be large; an effect the other way counts as inactive or inconclusive.

Results for CCc1cc(OCCN(C)C)ccc1Cl ?
HepG2 tox-1: 1.1%; S2 tox: inactive; CtBP-E1A inh: 13.1; TGFb inhibitor: -3.4%; ATXN2 expr inh: -28.7%; Six1-Eya2 blk: 14.8

How did COCCCNC(=O)c1ccc(Cn2c(=O)c3ccccc3n(Cc3c(C)cc(C)cc3C)c2=O)cc1 do in these assays?
HepG2 tox-1: -0.5%; S2 tox: inactive; TGFb inhibitor: -6.6%; ATXN2 expr inh: -9.1%

What do the screens show for `CCOc1ccc(Oc2ccccc2NC(=O)CCc2nc3ccccc3c(=O)[nH]2)cc1`?
HepG2 tox-1: -20.1%; S2 tox: inactive; CtBP-E1A inh: -5.4; TGFb inhibitor: -27.2%; Six1-Eya2 blk: -3.1

How did O=C(c1cccs1)N(Cc1nc2sc3c(c2c(=O)[nH]1)CCCC3)C1CCCC1 do in these assays?
HepG2 tox-1: 1.1%; S2 tox: inconclusive; CtBP-E1A inh: -24.8; TGFb inhibitor: inconclusive; ATXN2 expr inh: -4.6%; Six1-Eya2 blk: -5.8; TGFb confirm: inconclusive; HepG2 tox-2: inconclusive; TGFb CCL64 inh: inconclusive; COP TGFb inh: 29.0%

Results for CCN(CC)CCCNC(=O)C(C)n1nc(C)c2sc3ccccc3c2c1=O (stereo not drawn) ?
HepG2 tox-1: -14.0%; S2 tox: inconclusive; CtBP-E1A inh: 2.5; TGFb inhibitor: 11.6%; ATXN2 expr inh: -26.0%; Six1-Eya2 blk: -1.2

What do the screens show for `COc1ccccc1-c1ccnc(-n2ncc(C(=O)N(C)C(C)c3nc(C)cs3)c2C2CC2)n1` (stereo not drawn)?
S2 tox: inactive

What do the screens show for `C/C(CC(=O)Nc1ccc(Cl)c(C(F)(F)F)c1)=N\NC(=O)c1ccccc1O`?
HepG2 tox-1: -68.3%; S2 tox: inactive; CtBP-E1A inh: -19.1; TGFb inhibitor: 15.8µM*; ATXN2 expr inh: -20.9%; Six1-Eya2 blk: -23.4; TGFb confirm: inconclusive; HepG2 tox-2: inconclusive; TGFb CCL64 inh: inconclusive; COP TGFb inh: 102.0%

How did Cc1ccc(C(=O)Nc2cccc(-c3nc(CNC(=O)C4CCCCC4)c(C)o3)c2)s1 do in these assays?
S2 tox: inactive

Results for Cc1ccc(N2CCN(C(=O)c3cc(C(=O)c4ccccc4C)c[nH]3)CC2)c(C)c1 ?
HepG2 tox-1: -29.2%; S2 tox: inconclusive; CtBP-E1A inh: -6.9; TGFb inhibitor: 17.8µM*; ATXN2 expr inh: -30.3%; Six1-Eya2 blk: -12.6; TGFb confirm: 6.51µM*; HepG2 tox-2: -25.5%; TGFb CCL64 inh: inconclusive; COP TGFb inh: 34.2%

What do the screens show for `O=C(Nc1cccc(NC(=O)c2ccc([N+](=O)[O-])o2)c1)c1ccco1`?
HepG2 tox-1: 11.2µM*; S2 tox: inconclusive; CtBP-E1A inh: -1.1; TGFb inhibitor: 3.98µM*; ATXN2 expr inh: -26.0%; Six1-Eya2 blk: -11.4; TGFb confirm: 6.51µM*; HepG2 tox-2: inconclusive; TGFb CCL64 inh: 16.4µM*; COP TGFb inh: inconclusive

How did O=C(Nc1ccc(Cl)c(Cl)c1)Nc1ccc(N2CCCC2)c(S(=O)(=O)Nc2ccccc2Cl)c1 do in these assays?
HepG2 tox-1: -25.6%; S2 tox: inconclusive; CtBP-E1A inh: -21.2; TGFb inhibitor: 3.16µM*; ATXN2 expr inh: inconclusive; Six1-Eya2 blk: -18.7; TGFb confirm: 4.61µM*; HepG2 tox-2: 7.31µM*; TGFb CCL64 inh: 0.581µM*; COP TGFb inh: 85.8%

What do the screens show for `CCCCCCn1c(=O)c(-c2ccccc2)c(O)c2ccccc21`?
HepG2 tox-1: 21.1%; S2 tox: inactive; CtBP-E1A inh: inconclusive; TGFb inhibitor: 30.3%; ATXN2 expr inh: -0.9%; Six1-Eya2 blk: -19.7

What do the screens show for `CC1CC(=O)N(CC(=O)Nc2ccc(F)cc2F)c2ccccc2S1` (stereo not drawn)?
HepG2 tox-1: 6.7%; S2 tox: inactive; TGFb inhibitor: 14.9%; ATXN2 expr inh: 9.6%

How did Cc1cccc(C(=S)N2CCOCC2)n1 do in these assays?
HepG2 tox-1: 6.4%; S2 tox: inactive; CtBP-E1A inh: 1.2; TGFb inhibitor: -2.4%; ATXN2 expr inh: 0.0%; Six1-Eya2 blk: -2.3

Results for Cn1c(CC(=O)Nc2ccccc2F)nnc1SCC(=O)Nc1nncs1 ?
HepG2 tox-1: -3.9%; S2 tox: inactive; CtBP-E1A inh: -1.1; TGFb inhibitor: -19.6%; ATXN2 expr inh: -6.7%; Six1-Eya2 blk: -22.7

Results for O=C1C(Nc2ccccc2)=C(NS(=O)(=O)c2ccccc2)C(=O)c2ccccc21 ?
HepG2 tox-1: -53.7%; S2 tox: inactive; CtBP-E1A inh: -11.3; TGFb inhibitor: 6.31µM*; ATXN2 expr inh: 3.6%; Six1-Eya2 blk: 0.0; TGFb confirm: inconclusive; HepG2 tox-2: -29.0%; TGFb CCL64 inh: 3.5%; COP TGFb inh: 2.2%

Results for C[C@H](CO)N1C[C@H](C)[C@@H](CN(C)S(=O)(=O)c2ccc(Cl)cc2)Oc2ccc(NS(=O)(=O)c3ccccc3)cc2CC1=O ?
HepG2 tox-1: 3.5%; S2 tox: inconclusive; CtBP-E1A inh: 13.9; TGFb inhibitor: 4.47µM*; ATXN2 expr inh: inconclusive; Six1-Eya2 blk: 27.9; TGFb confirm: inconclusive; HepG2 tox-2: -11.0%; TGFb CCL64 inh: inconclusive; COP TGFb inh: 39.8%
